# Assay results reported in PubChem BioAssay (Tox21).
# Values without a mark were called inactive. Inconclusive results are not listed. Where a call stands in place of a potency, no number is given. Active and inactive are the calls of the source. Unless noted, the call rests on the fitted dose curve; in most records, active means well fitted curve in the direction sought with a large enough effect in the repeat runs; inconclusive means weak or mixed curves; inactive means no such curve, though single readings can be large; an effect the other way counts as inactive or inconclusive.
# Legend:
# [1] = qHTS assay to identify small molecule phospholipidosis (PLD) inducers (AID 1259344; active means well fitted curve in the direction sought with a large enough effect; an effect the other way counts as inactive or inconclusive)
# Outline: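 Quantitative HTS in HepG2: compound plus LipidTOX Red dye for 24 h, paraformaldehyde fixation with Hoechst 33342, widefield high-content imaging; amiodarone as positive and DMSO as negative control.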
# [2] = qHTS assay for small molecule agonists of the p53 signaling pathway (AID 651631; calls by dose curve; further: nearly all actives have a fitted effect of over 15% in size)
# Outline: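 Quantitative high-throughput format: 4,000 p53RE-bla HCT-116 cells/well, 5 h pre-incubation, 16 h compound exposure at 37 °C, 2 h room-temperature substrate step, fluorescence intensity measured.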
# [3] = Caspase-3/7 induction in HepG2 cells by small molecules, qHTS assay (AID 1346978); further: nearly all actives have a fitted effect of over 15% in size
# Outline: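 Wild-type HepG2 cells, 2,000/well, settled 5 hr at 37 C and 5% CO2, then compound-treated for 17 hr; caspase-3/7 activity read by luminescent Caspase-Glo 3/7 after 30 min at room temperature.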
# [4] = target: Acetylcholinesterase (Homo sapiens) (UniProt P22303); assay: Acetylcholinesterase (AChE) small molecule antagonists: enzyme-based qHTS assay with human liver microsomes (AID 1347399; calls by dose curve; further: nearly all actives have a fitted effect of over 60% in size); settings: Potency: qHTS inhibition; outcome: qHTS inhibition
# Outline: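 Recombinant human AChE (50 mU/mL in the enzyme mix) and human liver microsomes (0.25 mg/mL final) were preincubated with compound and NADPH (0.25 mg/mL final) for 30 min at 37 C. Acetylthiocholine/DTNB was then added; thiocholine was read colorimetrically after 10 min at room temperature.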
# [5] = target: Glucocorticoid receptor (Homo sapiens) (UniProt P04150); assay: qHTS assay to identify small molecule antagonists of the glucocorticoid receptor (GR) signaling pathway (AID 720692; active means well fitted inhibition curve with a large enough effect in the signal ratio in the repeat runs, not every such curve was filed as active; the % refers to the signal ratio)
# Outline: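 GR-bla HeLa cells carrying a GRE-driven beta-lactamase reporter received compound after 4 h plating, then dexamethasone (5 nM final). After 18 h at 37C, the FRET substrate was loaded for 2 h at room temperature and fluorescence read.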
# [6] = target: Peroxisome proliferator-activated receptor delta (Homo sapiens) (UniProt Q03181); assay: qHTS assay to identify small molecule agonists of the peroxisome proliferator-activated receptor delta (PPARd) signaling pathway (AID 743212; calls by dose curve;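 further: HEK293H cells with PPARd UAS beta-lactamase reporter GeneBLAzer system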)
# Outline: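 Quantitative high-throughput agonist screen in a HEK293H beta-lactamase reporter line under UAS control. Compounds in DMSO, at 37 C. Fluorescence read after 2 h with FRET substrate at room temperature.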
# [7] = target: Androgen receptor (Homo sapiens) (UniProt P10275); assay: qHTS assay to identify small molecule antagonists of the androgen receptor (AR) signaling pathway (AID 743035; active means well fitted inhibition curve with a large enough effect in the signal ratio in the repeat runs, not every such curve was filed as active; the % refers to the signal ratio; further: potency means the concentration at half of the fitted maximal effect)
# Outline: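 HEK293 cells stably carrying UAS-beta-lactamase reporter, 2,000/well, given compounds plus R1881 agonist and incubated 16 h at 37C. LiveBLAzer B/G FRET substrate then added for 2 h at room temperature before fluorescence reading.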
# [8] = target: Androgen receptor (Homo sapiens) (UniProt P10275); assay: qHTS assay to identify small molecule agonists of the androgen receptor (AR) signaling pathway (AID 743036; active means well fitted activation curve with a large enough effect in the signal ratio in the repeat runs, with a control signal flat, not every such curve was filed as active; the % refers to the signal ratio)
# Outline: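 Beta-lactamase under UAS control, stably integrated in HEK293 GripTite cells, reports receptor activation. After 16 h compound treatment, cells received FRET substrate for 2 h at room temperature before fluorescence reading.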
# [9] = target: Androgen receptor (Homo sapiens) (UniProt P10275); assay: qHTS assay to identify small molecule agonists of the androgen receptor (AR) signaling pathway using the MDA cell line (AID 743040; further: nearly all actives have a fitted effect of over 20% in size)
# Outline: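 Human breast carcinoma MDA-kb2 reporter cells (MMTV-luc, AR/GR elements) were treated for 16 h at 37C in 0% CO2 following a 5 h settling period. Signal was quantified by ONE-Glo luminescence.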
# [10] = target: Androgen receptor (Homo sapiens) (UniProt P10275); assay: qHTS assay to identify small molecule antagonists of the androgen receptor (AR) signaling pathway using the MDA cell line (AID 743042; further: nearly all actives have a fitted effect of over 55% in size; further: potency means the concentration at half of the fitted maximal effect)
# Outline: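 MDA-kb2 breast carcinoma cells carrying MMTV-luciferase (AR/GR responsive) were co-treated with compounds and the agonist R1881 for 16 h at 37C. Inhibition read as ONE-Glo luminescence; CellTiter-Fluor fluorescence measured in parallel for cytotoxicity.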
# [11] = target: Estrogen receptor (Homo sapiens) (UniProt P03372); assay: qHTS assay to identify small molecule antagonists of the estrogen receptor alpha (ER-alpha) signaling pathway (AID 743069; active means well fitted curve in the direction sought with a large enough effect in the signal ratio in the repeat runs, not every such curve was filed as active; the % refers to the signal ratio)
# Outline: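 Reporter cells (ER-alpha-bla, HEK293 background) are conditioned overnight in stripped-serum medium (2% charcoal-stripped FBS). Compound and 17beta-estradiol exposure runs 18 hr at 37C, 5% CO2.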
# [12] = qHTS assay for identifying genotoxic compounds that show differential cytotoxicity against isogenic chicken DT40 cell lines with known DNA damage response pathways - Rad54/Ku70 mutant cell line (AID 743015); further: nearly all actives have a fitted effect of over 60% in size; further: potency means the concentration at half of the fitted maximal effect
# [13] = target: Nuclear receptor subfamily 1 group I member 2 (Rattus norvegicus) (UniProt Q9R1A7); assay: Rat pregnane X receptor (rPXR) activation by small molecules, qHTS assay (AID 1346983); settings: rPXR luciferase reporter cells, One-Glo luminescence, 24 h; max activation: stronger effect = higher value; further: nearly all actives have a fitted effect of over 20% in size
# Outline: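 Cell-based rPXR activation assay: rPXR cells, 2,000 per well, rested 5hr at 37 C, then exposed to compounds in DMSO for 24 hr at 37 C. Luciferase activity read by One-Glo luminescence after 30 min at room temperature.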
# [14] = target: Nuclear receptor subfamily 1 group I member 2 (Homo sapiens) (UniProt O75469); assay: Human pregnane X receptor (PXR) activation by small molecules, qHTS assay (AID 1346985); further: nearly all actives have a fitted effect of over 40% in size
# Outline: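 DPX-2 cells (HepG2 co-transfected with a PXR response element and a CYP3A4-promoter luciferase construct) were seeded at 2,000 per well, rested 5 hr at 37C, then exposed to DMSO-dissolved compounds for 24 hr. Activation was read as luciferase luminescence.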
# [15] = qHTS assay for small molecule activators of the heat shock response signaling pathway (AID 743210; active means well fitted activation curve with a large enough effect in the signal ratio in the repeat runs, with a control signal flat, not every such curve was filed as active; the % refers to the signal ratio;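 further: HeLa cells with beta-lactamase reporter driven by heat shock elements; series mostly up to about 63 µM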)
# Outline: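 Quantitative high-throughput format using an engineered HeLa line in which heat shock response elements drive beta-lactamase; after 5 h with compound, cells received a B/G FRET substrate and fluorescence was read.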
# [16] = target: Thyrotropin receptor (Homo sapiens) (UniProt P16473); assay: qHTS assay to identify small molecule antagonists of the thyroid stimulating hormone receptor (TSHR) signaling pathway (AID 1259385; calls by dose curve; further: nearly all actives have a fitted effect of over 20% in size)
# Outline: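 TSHR-HEK293 cells (800/well) plated 18 h, then compounds with Ro20-1724 and TSH at 1.5 ng/mL final, 30 min at room temperature. cAMP quantified by HTRF (cAMP-d2/anti-cAMP-cryptate, 1 h); 15 concentrations in triplicate.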
# Sequence of Androgen receptor (Homo sapiens) (P10275 whole entry, looked up): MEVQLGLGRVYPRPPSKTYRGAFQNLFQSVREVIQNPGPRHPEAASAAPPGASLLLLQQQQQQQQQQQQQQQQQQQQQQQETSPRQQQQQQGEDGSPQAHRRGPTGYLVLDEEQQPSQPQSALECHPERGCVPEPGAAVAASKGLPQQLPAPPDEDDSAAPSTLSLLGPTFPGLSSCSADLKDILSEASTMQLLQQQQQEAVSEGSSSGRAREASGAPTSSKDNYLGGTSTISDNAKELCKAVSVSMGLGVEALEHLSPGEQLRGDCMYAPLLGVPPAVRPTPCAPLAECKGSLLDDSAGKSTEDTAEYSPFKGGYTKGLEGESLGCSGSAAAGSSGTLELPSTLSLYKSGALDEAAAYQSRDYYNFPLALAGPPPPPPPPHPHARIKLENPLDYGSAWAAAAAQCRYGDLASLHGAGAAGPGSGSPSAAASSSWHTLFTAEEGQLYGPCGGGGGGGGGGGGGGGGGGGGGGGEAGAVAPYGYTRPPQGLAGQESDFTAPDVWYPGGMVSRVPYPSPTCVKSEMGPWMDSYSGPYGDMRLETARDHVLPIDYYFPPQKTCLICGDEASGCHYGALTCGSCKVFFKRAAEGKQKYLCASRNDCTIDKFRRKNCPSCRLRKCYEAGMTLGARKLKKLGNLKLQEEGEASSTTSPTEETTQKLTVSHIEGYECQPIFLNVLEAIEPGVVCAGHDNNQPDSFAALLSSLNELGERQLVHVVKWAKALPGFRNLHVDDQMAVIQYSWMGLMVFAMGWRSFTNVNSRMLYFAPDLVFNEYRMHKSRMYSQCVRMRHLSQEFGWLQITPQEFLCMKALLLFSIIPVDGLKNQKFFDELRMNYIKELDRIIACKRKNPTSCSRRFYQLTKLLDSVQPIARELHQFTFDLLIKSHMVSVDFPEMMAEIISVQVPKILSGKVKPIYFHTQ
# Sequence of Glucocorticoid receptor (Homo sapiens) (P04150 whole entry, looked up): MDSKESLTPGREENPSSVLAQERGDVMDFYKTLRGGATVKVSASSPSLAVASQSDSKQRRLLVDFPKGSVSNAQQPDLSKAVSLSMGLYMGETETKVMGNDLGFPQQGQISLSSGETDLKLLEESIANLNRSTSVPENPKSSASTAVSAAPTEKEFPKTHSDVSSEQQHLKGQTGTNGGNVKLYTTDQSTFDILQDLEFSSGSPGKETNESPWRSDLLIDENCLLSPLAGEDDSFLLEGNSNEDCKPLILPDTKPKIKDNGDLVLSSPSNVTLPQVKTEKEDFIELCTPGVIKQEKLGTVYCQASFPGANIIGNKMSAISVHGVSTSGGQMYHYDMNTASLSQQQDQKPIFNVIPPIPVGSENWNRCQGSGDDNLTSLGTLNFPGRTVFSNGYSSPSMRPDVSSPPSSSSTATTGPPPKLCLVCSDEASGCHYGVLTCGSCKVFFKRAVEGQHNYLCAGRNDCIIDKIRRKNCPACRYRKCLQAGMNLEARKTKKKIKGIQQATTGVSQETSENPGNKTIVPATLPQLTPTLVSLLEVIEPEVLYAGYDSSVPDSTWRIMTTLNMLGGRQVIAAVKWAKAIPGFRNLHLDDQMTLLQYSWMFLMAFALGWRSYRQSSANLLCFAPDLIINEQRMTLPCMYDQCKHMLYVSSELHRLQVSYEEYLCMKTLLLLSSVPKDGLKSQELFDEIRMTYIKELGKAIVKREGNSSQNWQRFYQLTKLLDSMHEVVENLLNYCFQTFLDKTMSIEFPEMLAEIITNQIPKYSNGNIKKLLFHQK
# Sequence of Nuclear receptor subfamily 1 group I member 2 (Rattus norvegicus) (Q9R1A7 whole entry, looked up): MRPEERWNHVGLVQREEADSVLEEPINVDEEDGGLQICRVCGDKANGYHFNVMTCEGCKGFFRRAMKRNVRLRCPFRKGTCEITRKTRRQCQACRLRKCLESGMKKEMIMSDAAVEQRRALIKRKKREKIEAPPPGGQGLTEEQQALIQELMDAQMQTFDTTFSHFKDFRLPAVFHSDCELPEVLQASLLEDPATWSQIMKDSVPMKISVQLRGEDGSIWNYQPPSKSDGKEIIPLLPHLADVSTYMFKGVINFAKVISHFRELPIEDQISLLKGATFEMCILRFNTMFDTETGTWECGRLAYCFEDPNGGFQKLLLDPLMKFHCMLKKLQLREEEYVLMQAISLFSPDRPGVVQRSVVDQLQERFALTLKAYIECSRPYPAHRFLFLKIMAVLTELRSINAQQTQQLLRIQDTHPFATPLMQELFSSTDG
# Sequence of Acetylcholinesterase (Homo sapiens) (P22303 whole entry, looked up): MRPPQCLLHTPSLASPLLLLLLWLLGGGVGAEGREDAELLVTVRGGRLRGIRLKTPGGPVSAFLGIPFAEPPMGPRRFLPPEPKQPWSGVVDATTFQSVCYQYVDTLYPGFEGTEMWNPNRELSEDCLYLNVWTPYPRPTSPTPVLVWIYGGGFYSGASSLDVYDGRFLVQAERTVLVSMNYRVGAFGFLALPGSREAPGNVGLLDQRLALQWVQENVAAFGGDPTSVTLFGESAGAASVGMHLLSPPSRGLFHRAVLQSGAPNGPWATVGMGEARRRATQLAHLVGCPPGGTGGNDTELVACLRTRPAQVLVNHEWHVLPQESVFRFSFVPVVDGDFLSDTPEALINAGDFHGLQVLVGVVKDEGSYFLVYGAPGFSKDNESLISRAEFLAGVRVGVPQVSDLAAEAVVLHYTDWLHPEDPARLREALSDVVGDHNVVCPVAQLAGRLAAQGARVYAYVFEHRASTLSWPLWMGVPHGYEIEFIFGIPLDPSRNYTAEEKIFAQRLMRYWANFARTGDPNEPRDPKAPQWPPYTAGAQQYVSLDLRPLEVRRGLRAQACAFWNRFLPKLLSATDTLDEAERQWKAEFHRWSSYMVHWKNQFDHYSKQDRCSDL
# Sequence of Estrogen receptor (Homo sapiens) (P03372 whole entry, looked up): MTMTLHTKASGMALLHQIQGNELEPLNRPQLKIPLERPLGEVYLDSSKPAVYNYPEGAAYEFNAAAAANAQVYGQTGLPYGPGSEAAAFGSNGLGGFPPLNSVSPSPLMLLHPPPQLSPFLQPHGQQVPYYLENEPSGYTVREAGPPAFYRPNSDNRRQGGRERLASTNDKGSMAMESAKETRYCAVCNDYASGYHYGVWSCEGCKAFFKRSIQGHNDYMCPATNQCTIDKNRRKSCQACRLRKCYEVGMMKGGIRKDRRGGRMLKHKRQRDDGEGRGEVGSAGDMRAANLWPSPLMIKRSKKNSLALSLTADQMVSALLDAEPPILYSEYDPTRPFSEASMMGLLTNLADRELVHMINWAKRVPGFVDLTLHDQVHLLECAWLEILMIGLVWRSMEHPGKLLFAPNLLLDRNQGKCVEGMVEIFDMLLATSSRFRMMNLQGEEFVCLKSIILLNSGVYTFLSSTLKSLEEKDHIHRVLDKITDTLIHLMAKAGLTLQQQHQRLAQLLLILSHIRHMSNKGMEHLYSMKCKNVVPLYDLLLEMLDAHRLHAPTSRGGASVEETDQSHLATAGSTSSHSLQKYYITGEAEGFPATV
# Sequence of Peroxisome proliferator-activated receptor delta (Homo sapiens) (Q03181 whole entry, looked up): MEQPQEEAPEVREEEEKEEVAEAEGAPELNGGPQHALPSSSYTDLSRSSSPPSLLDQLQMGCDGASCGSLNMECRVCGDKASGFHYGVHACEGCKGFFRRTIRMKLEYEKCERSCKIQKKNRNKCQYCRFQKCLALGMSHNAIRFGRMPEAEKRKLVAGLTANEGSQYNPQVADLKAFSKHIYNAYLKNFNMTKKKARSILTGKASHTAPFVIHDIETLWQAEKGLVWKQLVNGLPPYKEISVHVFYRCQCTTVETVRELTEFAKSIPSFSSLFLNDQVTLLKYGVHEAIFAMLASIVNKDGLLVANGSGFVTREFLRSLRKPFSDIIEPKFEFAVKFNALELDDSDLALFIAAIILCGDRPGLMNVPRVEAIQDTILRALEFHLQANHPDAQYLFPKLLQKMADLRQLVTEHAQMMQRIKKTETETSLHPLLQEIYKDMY
# Sequence of Thyrotropin receptor (Homo sapiens) (P16473 whole entry, looked up): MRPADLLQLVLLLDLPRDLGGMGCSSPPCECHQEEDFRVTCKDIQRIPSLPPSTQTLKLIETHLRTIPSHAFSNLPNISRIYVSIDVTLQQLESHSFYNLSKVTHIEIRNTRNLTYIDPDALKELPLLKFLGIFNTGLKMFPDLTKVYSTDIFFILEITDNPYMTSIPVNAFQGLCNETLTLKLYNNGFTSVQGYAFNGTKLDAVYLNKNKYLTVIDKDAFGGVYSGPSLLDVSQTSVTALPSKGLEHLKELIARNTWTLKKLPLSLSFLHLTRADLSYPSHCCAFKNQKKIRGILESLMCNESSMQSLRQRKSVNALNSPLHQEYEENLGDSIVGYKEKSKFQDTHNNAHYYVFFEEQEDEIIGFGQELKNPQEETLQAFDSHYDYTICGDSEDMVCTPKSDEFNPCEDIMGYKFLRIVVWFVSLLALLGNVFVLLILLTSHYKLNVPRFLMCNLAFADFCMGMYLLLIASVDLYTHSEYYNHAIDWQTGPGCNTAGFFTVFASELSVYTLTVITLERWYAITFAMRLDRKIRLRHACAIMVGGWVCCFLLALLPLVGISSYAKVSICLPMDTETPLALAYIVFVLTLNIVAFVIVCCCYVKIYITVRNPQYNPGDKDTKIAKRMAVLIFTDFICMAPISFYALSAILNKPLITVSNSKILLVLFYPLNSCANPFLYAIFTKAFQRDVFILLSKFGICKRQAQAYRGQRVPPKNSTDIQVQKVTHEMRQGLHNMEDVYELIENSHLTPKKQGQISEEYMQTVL
compound,measurement,setting,value
COc1ccc(OC)c(C[C@H](C)N)c1,Potency,[1],inactive
Clc1ccc(Cl)c(Cl)c1Cl,Potency,[2],inactive
same,Potency,[3],inactive
same,Potency,[4],inactive
C=CCOc1c(Br)cc(C(C)(C)c2cc(Br)c(OCC=C)c(Br)c2)cc1Br,Potency,[2],inactive
same,Potency,[5],inactive
same,outcome,[6],inactive
same,Potency,[3],inactive
same,Potency,[4],inactive
CNC(C)CC1CCCCC1 (stereo not drawn),Potency,[5],inactive
same,Potency,[7],inactive
same,Potency,[8],inactive
same,Potency,[9],inactive
same,Potency,[10],inactive
same,Potency,[11],inactive
same,Potency,[1],inactive
CCN(CC)/[N+]([O-])=N/O,Potency,[5],inactive
same,Potency,[1],inactive
C[N+]1(C)[C@@H]2CC[C@H]1CC(OC(=O)c1c[nH]c3ccccc13)C2 (stereo partly drawn),Potency,[12],inactive
same,Potency,[7],inactive
same,Potency,[10],inactive
same,Potency,[11],inactive
same,max activation,[13],-3.92%
same,Potency,[14],inactive
CO[C@H]1[C@@H](O)C[C@H](O[C@H]2[C@@H](O)C[C@H](O[C@H]3[C@@H](O)C[C@H](O[C@H]4CC[C@@]5(C)[C@H](CC[C@@H]6[C@@H]5C[C@@H](O)[C@]5(C)[C@@H](C7=CC(=O)OC7)CC[C@]65O)C4)O[C@@H]3C)O[C@@H]2C)O[C@@H]1C,Potency,[12],668 nM (active)
same,Potency,[7],338 nM (active)
same,Potency,[10],1680 nM (active)
same,max activation,[13],-4.43%
same,Potency,[14],inactive
CCCCCc1cc(O)c2c(c1)OC(C)(C)c1ccc(C)cc1-2,Potency,[7],16900 nM (active)
same,Potency,[9],inactive
same,Potency,[1],inactive
Brc1ccc(Oc2ccc(Br)cc2)cc1,Potency,[2],inactive
same,Potency,[15],inactive
same,Potency,[3],inactive
same,Potency,[4],inactive
Clc1cc(Cl)c(Cl)cc1Cl,Potency,[3],inactive
same,Potency,[4],inactive
N#CCCNCCC#N,Potency,[16],inactive
same,Potency,[4],inactive
CC1(C)C(C=C(Cl)Cl)C1C(=O)OCc1cccc(Oc2ccccc2)c1 (stereo not drawn),Potency,[3],inactive
same,Potency,[4],inactive
O=C(Cl)c1cccc(C(=O)Cl)c1,Potency,[3],inactive
same,Potency,[4],inactive
CC(=O)OCC(=O)[C@H]1CC[C@H]2[C@@H]3CC[C@H]4C[C@H](O)CC[C@]4(C)[C@H]3C(=O)C[C@]12C,Potency,[5],inactive
same,Potency,[12],inactive
same,Potency,[11],inactive
same,max activation,[13],-0.613%
same,Potency,[14],inactive
C[N+](C)(C)CCCCCCCCCC[N+](C)(C)C,Potency,[5],inactive
same,Potency,[15],inactive
same,Potency,[3],inactive
same,Potency,[4],inactive
COc1ccc2c(c1)C13CCCC[C@@H]1C(C2)N(C)CC3 (stereo partly drawn),Potency,[5],inactive
same,Potency,[11],inactive
same,max activation,[13],-0.312%
same,Potency,[14],inactive
CCOC(=O)C1(c2ccccc2)CCCN(C)CC1 (stereo not drawn),Potency,[5],inactive
same,Potency,[12],inactive
same,Potency,[11],inactive
same,Potency,[1],inactive
COc1cc([C@@H]2c3cc4c(cc3[C@H](O)[C@H]3COC(=O)[C@H]23)OCO4)cc(OC)c1OC,Potency,[3],inactive
same,Potency,[4],inactive
